In the supplement of paper PMC9023506:
Where a name gives a salt, the structure may show the parent alone.

Tested on: Danio rerio larvae (5 dpf)
Assay: activity during period 15 (no stimuli), difference vs DMSO (percentage points (treated minus DMSO)); higher = more of the behaviour than the DMSO vehicle control
Settings: 10 µM; exposure time: 3 h pre-incubation + 3 h imaging
Protocol: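 5-dpf wild-type zebrafish larvae were imaged in 96-well plates. They were treated with 190 Tocris FDA-approved drugs at 10 µM (1 µl/ml DMSO) for 3 h before and 3 h during imaging at 28.5 °C, 48 larvae per drug. Automated image analysis gave % time moving and optomotor responses. Values are drug group mean minus DMSO vehicle mean (n=844), in percentage points, for 10 behaviours.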

Row | SMILES | activity during period 15
1 | CCOC(=O)c1ncn2c1CN(C)C(=O)c1cc(F)ccc1-2 [Flumazenil] | 11.9
2 | Cc1ccc(-c2cc(C(F)(F)F)nn2-c2ccc(S(N)(=O)=O)cc2)cc1 [Celecoxib] | 3.28
3 | CS(=O)(=O)CCNCc1ccc(-c2ccc3ncnc(Nc4ccc(OCc5cccc(F)c5)c(Cl)c4)c3c2)o1 [Lapatinib] | -13.3
4 | O=C(O)CCCc1ccccc1 [Sodium 4-Phenylbutyrate] | 0.951
5 | CC1=Nc2ccc(Cl)cc2S(=O)(=O)N1 [Diazoxide] | 2.35
6 | COCCCOc1cc(C[C@@H](C[C@H](N)[C@@H](O)C[C@H](C(=O)NCC(C)(C)C(N)=O)C(C)C)C(C)C)ccc1OC [Aliskiren hemifumarate] | -3.61
7 | NS(=O)(=O)c1cc2c(cc1Cl)NC(C1CC3C=CC1C3)NS2(=O)=O (stereo not given) [Cyclothiazide] | 3.93
8 | COCCc1ccc(OCC(O)CNC(C)C)cc1 (stereo not given) [Metoprolol tartrate] | 3.61
9 | CCCCNc1cc(C(=O)O)cc(S(N)(=O)=O)c1Oc1ccccc1 [Bumetanide] | -2.8
10 | CN1CCC[C@@H]1Cc1c[nH]c2ccc(CCS(=O)(=O)c3ccccc3)cc12 [Eletriptan hydrobromide] | -0.424
11 | CN(CCOc1ccc(NS(C)(=O)=O)cc1)CCc1ccc(NS(C)(=O)=O)cc1 [Dofetilide] | -9.09
12 | CN1CC[C@@H](NC(=O)Nc2ccc(C#N)cc2)C[C@@H]1c1nc2ccccc2[nH]1 | -0.815
13 | CCCCCOC(=O)Nc1nc(=O)n([C@@H]2O[C@H](C)[C@@H](O)[C@H]2O)cc1F [Capecitabine] | 2.91
14 | CC(C)n1c(/C=C/C(O)CC(O)CC(=O)O)c(-c2ccc(F)cc2)c2ccccc21 (stereo not given) [Fluvastatin sodium] | 5.99
15 | CCCN(CCc1cccs1)[C@H]1CCc2c(O)cccc2C1 [Rotigotine hydrochloride] | -35.4
16 | O=C(NCC1CCCCN1)c1cc(OCC(F)(F)F)ccc1OCC(F)(F)F (stereo not given) [Flecainide acetate] | -6.75
17 | CN(C)CCc1c[nH]c2ccc(C[C@H]3COC(=O)N3)cc12 [Zolmitriptan] | 2.6
18 | COc1ccc(-c2ccc3cc(C(=O)O)ccc3c2)cc1C12CC3CC(CC(C3)C1)C2 [Adapalene] | -3.39
19 | Nc1nc2c(ncn2COCCO)c(=O)[nH]1 [Acyclovir] | -4.38
20 | Cc1nc(-c2ccc(OCC(C)C)c(C#N)c2)sc1C(=O)O [Febuxostat] | 10

Row | SMILES | activity during period 15
21 | O=C(c1ccc(OCCN2CCCCC2)cc1)c1c(-c2ccc(O)cc2)sc2cc(O)ccc12 [Raloxifene hydrochloride] | -8.58
22 | CC1CNc2c(cccc2S(=O)(=O)N[C@@H](CCCNC(=N)N)C(=O)N2CC[C@@H](C)C[C@@H]2C(=O)O)C1 (stereo not given in full) [Argatroban] | -2.33
23 | CCCCCCCCc1ccc(CCC(N)(CO)CO)cc1 | -23.3
24 | NC(=O)c1ncn([C@@H]2O[C@H](CO)[C@@H](O)[C@H]2O)n1 [Ribavirin] | -3.78
25 | CC(=O)S[C@@H]1CC2=CC(=O)CC[C@]2(C)[C@H]2CC[C@@]3(C)[C@@H](CC[C@@]34CCC(=O)O4)[C@H]12 [Spironolactone] | -1.27
26 | CCOc1nc2cccc(C(=O)O)c2n1Cc1ccc(-c2ccccc2-c2noc(=O)[nH]2)cc1 [Azilsartan] | 3.86
27 | Cc1ccc(N(CC2=NCCN2)c2cccc(O)c2)cc1 [Phentolamine Mesylate] | 4.99
28 | N#C[C@@H]1C[C@@H]2C[C@@H]2N1C(=O)[C@@H](N)C12CC3CC(CC(O)(C3)C1)C2 [Saxagliptin hydrochloride] | 5.2
29 | CC(C)(C#N)c1cc(Cn2cncn2)cc(C(C)(C)C#N)c1 [Anastrozole] | 2.84
30 | Cc1cc2c(s1)Nc1ccccc1N=C2N1CCN(C)CC1 [Olanzapine] | 5.7
31 | COc1ccc([C@@H]2Sc3ccccc3N(CCN(C)C)C(=O)[C@@H]2OC(C)=O)cc1 [Diltiazem hydrochloride] | -3.65
32 | NS(=O)(=O)c1cc(C(=O)O)c(NCc2ccco2)cc1Cl [Furosemide] | 9.33
33 | CC(C)CN(C[C@@H](O)[C@H](Cc1ccccc1)NC(=O)O[C@H]1CO[C@H]2OCC[C@H]21)S(=O)(=O)c1ccc(N)cc1 [Darunavir] | 11.1
34 | O=C(O)c1cc(/N=N/c2ccc(S(=O)(=O)Nc3ccccn3)cc2)ccc1O [Sulfasalazine] | 15.3
35 | CC(C)(C)NC(=O)[C@@H]1C[C@@H]2CCCC[C@@H]2CN1C[C@@H](O)[C@H](Cc1ccccc1)NC(=O)[C@H](CC(N)=O)NC(=O)c1ccc2ccccc2n1 [Saquinavir mesylate] | -12.8
36 | CC[C@H]1OC(=O)[C@H](C)[C@@H](O[C@H]2C[C@@](C)(OC)[C@@H](O)[C@H](C)O2)[C@H](C)[C@@H](O[C@@H]2O[C@H](C)C[C@H](N(C)C)[C@H]2O)[C@](C)(O)C[C@@H](C)CN(C)[C@H](C)[C@@H](O)[C@]1(C)O [Azithromycin] | -17.4
37 | O=C(O)C[C@H](O)C[C@H](O)/C=C/c1c(C2CC2)nc2ccccc2c1-c1ccc(F)cc1 [Pitavastatin calcium] | -4.44
38 | COc1c(C)c2c(c(O)c1C/C=C(\C)CCC(=O)O)C(=O)OC2 [Mycophenolic acid] | 9.46
39 | OCCOCCN1CCN(C2=Nc3ccccc3Sc3ccccc32)CC1 [Quetiapine hemifumarate] | 16.8
40 | COc1cccc2c1C(=O)c1c(O)c3c(c(O)c1C2=O)C[C@@](O)(C(=O)CO)C[C@@H]3O[C@H]1C[C@H](N)[C@H](O)[C@H](C)O1 [Doxorubicin hydrochloride] | -10.6
